# From PubChem BioAssay (NCI)
# Compounds without any hit were thinned out: in the full panel of roughly 83,000, 20% have a hit.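 Negative percent growth values reflect cell death: -40 means 40% of the cells present at the start died, and -100 means all died.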 Active and inactive are the calls of the source. Rule for the calls: active = growth percent below 10; inactive = the rest.
# Test system: MALME-3M melanoma
# Experiment: NCI-60 one-dose screen, 48 h (100 = growth as untreated, 0 = no growth, -100 = all killed)
# Conditions: 10 µM unless noted
row,Compound,growth
1,C=C1C(=O)O[C@H]2[C@H]1CCC(/C=N/c1ncc(Br)cc1N)=C\CC[C@@]1(C)O[C@@H]21,-9.18% (active)
2,C#Cc1ccccc1NC(=O)c1sc2nc3c(cc2c1N)CCCCC3,102% (inactive)
3,NS(=O)(=O)c1ccc(-n2nc(-c3ccccc3)ccc2=O)cc1,82.5% (inactive)
4,COc1ccc(-c2nnc(N3CCN(C(=O)CN4CCN(c5ccc(OC)cc5)CC4)CC3)nc2-c2ccc(OC)cc2)cc1,-72.7% (active)
5,N#Cc1ccc(Oc2ccc3ccc(=O)oc3c2)cc1,126% (inactive)
6,CC1CCCN(CCCCCOc2ccc3oc4ccccc4c(=O)c3c2)C1 (stereo not drawn),4.45% (active)
7,CS(=O)(=O)O[C@@H]1C(=O)N(c2cc3c4ccccc4ccc3c3ccccc23)[C@H]1c1ccc(F)cn1,74.2% (inactive)
8,C=C1C(=O)O[C@H]2[C@H]1CC/C(C=Nc1c(N)cc(F)cc1Br)=C\CC[C@@]1(C)O[C@@H]21,99.5% (inactive)
9,Cc1ccc(SC2c3ccc(C)cc3Oc3nc(N)c(C#N)c(N)c32)cc1 (stereo not drawn),31.9% (inactive)
10,O=C(Nc1nccs1)c1noc2ccccc12,96.8% (inactive)
11,C=C(C)[C@@H]1CC[C@]2(C(=O)OCCCC[P+](c3ccccc3)(c3ccccc3)c3ccccc3)CC[C@]3(C)[C@H](CC[C@@H]4[C@@]5(C)CC[C@H](OC(=O)C(Cl)Cl)C(C)(C)[C@@H]5CC[C@]43C)[C@@H]12,-85.7% (active)
12,Cc1cc2ccccc2c[n+]1CC(=O)c1ccc(-c2ccccc2)cc1,71.4% (inactive)
13,O=C1Nc2ccc(Cl)cc2/C1=N/c1nc(-c2ccc(F)cc2)cs1,53.6% (inactive)
14,COc1cc(/C=N/Nc2nc(-c3ccc(F)cc3)c(C#N)c(N3CCOCC3)n2)ccc1O,122% (inactive)
15,C=C(C)[C@@H]1CC[C@]2(C(=O)N=C=S)CC[C@]3(C)[C@H](CC[C@@H]4[C@@]5(C)CCC(=O)C(C)(C)[C@@H]5CC[C@]43C)[C@@H]12,40.7% (inactive)
16,CC1(C)[C@@H](O)CC[C@]2(C)[C@H]3CC[C@@H]4[C@H]5[C@H](c6cn(-c7ccccc7)nn6)CC[C@]5(CO)CC[C@@]4(C)[C@]3(C)CC[C@@H]12,104% (inactive)
17,COc1cc(/C=C/C(=O)c2ccc(NC(=O)CSc3nnc(-c4cc(OC)c(OC)c(OC)c4)n3-c3ccccc3)cc2)cc(OC)c1OC,67.7% (inactive)
18,O=c1c2ccccc2n(CC(O)CN2CCCC2)c2c(Br)cccc12 (stereo not drawn),125% (inactive)
19,COc1cc(-c2cn(-c3ccc(Cl)c(Cl)c3)c(=O)[nH]2)cc(OC)c1OC,60.9% (inactive)
20,COC(=O)c1ccc2c(c1)n(Cc1ccc3ccccc3c1)c[n+]2Cc1ccc2ccccc2c1,-4.4% (active)
21,O=C1NN(c2ccccc2)C(c2ccc(Cl)cc2)N2CCC[C@H]12 (stereo partly drawn),92.2% (inactive)
22,Nc1ccccc1NS(=O)(=O)c1ccc(Cl)cc1,87.5% (inactive)
23,CCCCCCN1C(=O)CN=C1Nc1ccc2cc3ccc(NC4=NCC(=O)N4CCCCCC)cc3nc2c1,71.5% (inactive)
24,Nc1n[nH]c2cccc(C#Cc3cccc(NC(=O)c4cc(N5CCOCC5)cc(C(F)(F)F)c4)c3)c12,-18.1% (active)
25,Cc1cnc(SCc2ccc(Cl)cc2Cl)nc1Nc1ccc(Cl)c(Cl)c1,103% (inactive)

# Test system: MDA-MB-231 breast
# Experiment: as above
# Conditions: 10 µM unless noted
row,Compound,growth
1,COc1ccc(/C=C/C(=O)/C=C(/C=C/c2ccc(OC)c(OC)c2)OB(F)F)cc1OC,21% (inactive)
2,COc1cc(/C=C/C(=O)/C=C/c2cc3ccc(Cl)cc3[nH]c2=O)ccc1O,45.9% (inactive)
3,CCCCn1c(=O)c(/C=C/C(=O)/C=C/c2cc3ccccc3n(CCCC)c2=O)cc2ccccc21,-18.8% (active)
4,COc1ccc(-c2nc(C#N)c(NCC(c3ccco3)N3CCCC3)o2)cc1 (stereo not drawn),77.8% (inactive)
5,N#C/C(=C/c1ccc(O)c([N+](=O)[O-])c1)c1nc(-c2ccc([N+](=O)[O-])cc2)cs1,39.5% (inactive)
6,C=C1C(=O)O[C@H]2[C@H]1CC/C(COC(=O)CCCCC(=O)OC/C1=C/CC[C@@]3(C)O[C@H]3[C@H]3OC(=O)C(=C)[C@@H]3CC1)=C\CC[C@@]1(C)O[C@@H]21,29.5% (inactive)
7,CCOC(=O)c1c(C(F)(F)F)n([O-])c2ccc(Cl)cc2[n+]1=O,-39.1% (active)
8,COc1ccc(-c2nc(C#N)c(NCC(c3ccc(Cl)cc3)N3CCCCC3)o2)cc1 (stereo not drawn),102% (inactive)
9,O=CN1N=C(c2ccc(Cl)cc2)CC1c1cccc(Nc2ccnc3cc(C(F)(F)F)ccc23)c1 (stereo not drawn),80.7% (inactive)
10,O=C(CCCCCCCCC(=O)Nc1cccc(C2=NCCN2)c1)Nc1cccc(C2=NCCN2)c1,101% (inactive)
11,CCOC(=O)C1CCN(S(=O)(=O)/N=C2/NC(=O)NC2=C(Cl)Cl)CC1,9.62% (active)
12,S=c1ssnc1-c1cc2ccccc2o1,91.2% (inactive)
13,NS(=O)(=O)c1ccc(C2C3=C(CCCC3=O)OC3=C2C(=O)c2ccccc2C3=O)cc1 (stereo not drawn),5% (active)
14,C=C1C(=O)O[C@H]2[C@H]1CCC(/C=N/c1ncc(Br)cc1N)=C\CC[C@@]1(C)O[C@@H]21,-15.5% (active)
15,C#Cc1ccccc1NC(=O)c1sc2nc3c(cc2c1N)CCCCC3,93.5% (inactive)
16,NS(=O)(=O)c1ccc(-n2nc(-c3ccccc3)ccc2=O)cc1,108% (inactive)
17,COc1ccc(-c2nnc(N3CCN(C(=O)CN4CCN(c5ccc(OC)cc5)CC4)CC3)nc2-c2ccc(OC)cc2)cc1,8.6% (active)
18,N#Cc1ccc(Oc2ccc3ccc(=O)oc3c2)cc1,98.5% (inactive)
19,CC1CCCN(CCCCCOc2ccc3oc4ccccc4c(=O)c3c2)C1 (stereo not drawn),67.8% (inactive)

row,Compound,growth
1,CS(=O)(=O)O[C@@H]1C(=O)N(c2cc3c4ccccc4ccc3c3ccccc23)[C@H]1c1ccc(F)cn1,50.1% (inactive)
2,C=C1C(=O)O[C@H]2[C@H]1CC/C(C=Nc1c(N)cc(F)cc1Br)=C\CC[C@@]1(C)O[C@@H]21,65.1% (inactive)
3,Cc1ccc(SC2c3ccc(C)cc3Oc3nc(N)c(C#N)c(N)c32)cc1 (stereo not drawn),69.9% (inactive)
4,O=C(Nc1nccs1)c1noc2ccccc12,91.3% (inactive)
5,C=C(C)[C@@H]1CC[C@]2(C(=O)OCCCC[P+](c3ccccc3)(c3ccccc3)c3ccccc3)CC[C@]3(C)[C@H](CC[C@@H]4[C@@]5(C)CC[C@H](OC(=O)C(Cl)Cl)C(C)(C)[C@@H]5CC[C@]43C)[C@@H]12,-49.8% (active)
6,Cc1cc2ccccc2c[n+]1CC(=O)c1ccc(-c2ccccc2)cc1,51.1% (inactive)
7,O=C1Nc2ccc(Cl)cc2/C1=N/c1nc(-c2ccc(F)cc2)cs1,31.3% (inactive)
8,COc1cc(/C=N/Nc2nc(-c3ccc(F)cc3)c(C#N)c(N3CCOCC3)n2)ccc1O,99.8% (inactive)
9,C=C(C)[C@@H]1CC[C@]2(C(=O)N=C=S)CC[C@]3(C)[C@H](CC[C@@H]4[C@@]5(C)CCC(=O)C(C)(C)[C@@H]5CC[C@]43C)[C@@H]12,18% (inactive)
10,CC1(C)[C@@H](O)CC[C@]2(C)[C@H]3CC[C@@H]4[C@H]5[C@H](c6cn(-c7ccccc7)nn6)CC[C@]5(CO)CC[C@@]4(C)[C@]3(C)CC[C@@H]12,84.3% (inactive)
11,COc1cc(/C=C/C(=O)c2ccc(NC(=O)CSc3nnc(-c4cc(OC)c(OC)c(OC)c4)n3-c3ccccc3)cc2)cc(OC)c1OC,42.7% (inactive)
12,O=c1c2ccccc2n(CC(O)CN2CCCC2)c2c(Br)cccc12 (stereo not drawn),129% (inactive)
13,COc1cc(-c2cn(-c3ccc(Cl)c(Cl)c3)c(=O)[nH]2)cc(OC)c1OC,71.5% (inactive)
14,COC(=O)c1ccc2c(c1)n(Cc1ccc3ccccc3c1)c[n+]2Cc1ccc2ccccc2c1,28.5% (inactive)
15,O=C1NN(c2ccccc2)C(c2ccc(Cl)cc2)N2CCC[C@H]12 (stereo partly drawn),113% (inactive)
16,Nc1ccccc1NS(=O)(=O)c1ccc(Cl)cc1,98.2% (inactive)
17,CCCCCCN1C(=O)CN=C1Nc1ccc2cc3ccc(NC4=NCC(=O)N4CCCCCC)cc3nc2c1,30.7% (inactive)
18,Nc1n[nH]c2cccc(C#Cc3cccc(NC(=O)c4cc(N5CCOCC5)cc(C(F)(F)F)c4)c3)c12,30% (inactive)
19,Cc1cnc(SCc2ccc(Cl)cc2Cl)nc1Nc1ccc(Cl)c(Cl)c1,88.3% (inactive)
